Several values for one entry are separate records, joined by “and”; a condition that tells them apart may be missing. Identical values can stand only once. Records with an inconclusive call do not appear. Some compounds were tested as several samples or in several runs, with calls that do not always agree. Activity calls are given as the source filed them. Unless noted, the call rests on the fitted dose curve; in most records, active means well fitted curve in the direction sought with a large enough effect in the repeat runs; inconclusive means weak or mixed curves; inactive means no such curve, though single readings can be large; an effect the other way counts as inactive or inconclusive.
Tests used:
[1] = qHTS assay to identify small molecule agonists of the vitamin D receptor (VDR) signaling pathway - cell viability counter screen (AID 743224); further: nearly all actives have a fitted effect of over 50% in size
How it was run: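 VDR-bla cells were preincubated 4 h at 37C/5% CO2, then exposed to compounds for 16 h. After the 2 h room-temperature bla FRET read, CellTiter-Glo was added to the same wells and luminescence read after 30 min.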

[2] = qHTS assay to identify small molecule antagonists of the vitamin D receptor (VDR) signaling pathway - cell viability counter screen (AID 743225); further: nearly all actives have a fitted effect of over 50% in size
How it was run: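 Parallel cytotoxicity test: VDR-UAS-bla HEK 293T, 3 nM (final) 1-alpha,25-dihydroxyvitamin D3 with test compound, 16 h, 37C. Endpoint is CellTiter-Glo luminescence in the same wells.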

[3] = qHTS assay to identify small molecule agonists of the NFkB signaling pathway - cell viability counter screen (AID 1159515; calls by dose curve; further: nearly all actives have a fitted effect of over 55% in size; further: potency means the concentration at half of the fitted maximal effect)
How it was run: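 NFkB-bla ME-180 cells, 2,000/well, were plated overnight at 37 C, 5% CO2, then exposed to compounds in DMSO for 5 hr. After the bla FRET read, CellTiter-Glo was added to the same wells; luminescence was read after 30 min at room temperature.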

[4] = qHTS assay to identify small molecule agonists of the endoplasmic reticulum stress response signaling pathway - cell viability counter screen (AID 1159517; calls by dose curve;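 further: HeLa cells carrying an ER stress response element beta-lactamase reporter; nearly all actives have a fitted effect of over 50% in size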)
How it was run: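 CellTiter-Glo was added to wells already read for beta-lactamase FRET, and luminescence was recorded 30 min later. Cells: ESRE-bla HeLa, 1,500 per well, compound exposure 5 hr at 37 C.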

[5] = qHTS assay to identify small molecule antagonists of the retinoid-related orphan receptor gamma (ROR-gamma) signaling pathway - cell viability counter screen (AID 1159520); further: nearly all actives have a fitted effect of over 50% in size
How it was run: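 Tet-on ROR gamma CHO cells (1,000/well) were plated 4 hr, given compounds in DMSO for 2 hr at 37 C, then induced with 1 uM final doxycycline for 16 hr. Viability was read as ATP by CellTiter-Glo luminescence after 30 min.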

[6] = qHTS assay to identify small molecule agonists of the AP-1 signaling pathway - cell viability counter screen (AID 1159525; calls by dose curve; further: nearly all actives have a fitted effect of over 55% in size; further: potency means the concentration at half of the fitted maximal effect)
How it was run: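 ME-180 AP-1-bla, 2500 cells/well, Opti-MEM + 0.5% dialyzed FBS; overnight 37 °C; cpd 15-pt titration, 5 h 37 °C; CellTiter-Glo 30 min RT; luminescence read; normalised to TOAB and DMSO controls.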

[7] = qHTS assay to identify small molecule agonists of the AP-1 signaling pathway (AID 1159526; calls by dose curve)
[8] = target: Retinoic acid receptor RXR-alpha (Homo sapiens) (UniProt P19793); assay: qHTS assay to identify small molecule agonists of the RXR signaling pathway (AID 1159527; calls by dose curve; further: nearly all actives have a fitted effect of over 35% in size; further: potency means the concentration at half of the fitted maximal effect)
How it was run: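 16 hr incubation of compound-treated RXR-alpha-UAS-bla HEK 293T cells (2% charcoal-stripped FBS, 37 C) preceded a 2 hr room-temperature LiveBLAzer FRET substrate step and blue/green fluorescence measurement.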

[9] = qHTS assay to identify small molecule antagonists of the retinoid acid receptor (RAR) signaling pathway - cell viability counter screen (AID 1159551); further: nearly all actives have a fitted effect of over 35% in size
How it was run: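 C3RL4 cells were seeded overnight at 37 C, then treated with compounds plus 1 uM (final) retinol for 6 h at 37 C. Viability was read as ATP by CellTiter-Glo luminescence after 30 min at room temperature.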

[10] = qHTS assay to identify small molecule antagonists of the retinoic acid receptor (RAR) signaling pathway (AID 1159552; further: nearly all actives have a fitted effect of over 50% in size)
How it was run: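 C3RL4 RARE-luc cells, overnight plating; retinol 1 uM final added right after compound; 6 hr 37 C; luciferase read at 30 min RT.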

[11] = target: Nuclear receptor ROR-gamma (Homo sapiens) (UniProt P51449); assay: qHTS assay to identify small molecule antagonists of the retinoid-related orphan receptor gamma (ROR-gamma) signaling pathway (AID 1159521; further: nearly all actives have a fitted effect of over 50% in size; further: potency means the concentration at half of the fitted maximal effect)
How it was run: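 Decreased RORE-driven luciferase luminescence indicates antagonism. Tet-on RORγ CHO cells received compound, then 1 uM final doxycycline 2 h later; signal read after 16 h incubation.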

[12] = qHTS assay to identify small molecule agonists of the retinoic acid receptor (RAR) signaling pathway (AID 1159553); settings: C3RL4 RARE luciferase reporter, agonist, 6 h; activation: at 73.3 µM (top of the series) unless noted
How it was run: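 C3RL4 cells carrying a RARE luciferase reporter were plated overnight at 37 C, then exposed to compounds in DMSO for 6 hr at 37 C and 5% CO2. Luminescence was read 30 min after luciferase reagent addition at room temperature.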

[13] = qHTS assay to identify small molecule agonists of the RXR signaling pathway - cell viability counter screen (AID 1159529)
How it was run: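 In this parallel viability measure, GeneBLAzer RXR-alpha HEK 293T cells (2% charcoal-stripped FBS) were given a 5 hr preincubation, treated with compounds 16 hr at 37 C, and read by CellTiter-Glo luminescence.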

[14] = qHTS assay to identify small molecule antagonists of the estrogen related receptor (ERR) signaling pathway - cell viability counter screen (AID 1224818);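 further: viability measured after 17.5 h of compound exposure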
How it was run: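 ERR reporter cells plated 6 h at 37 C/5% CO2, then compounds in DMSO pin-transferred and incubated 17.5 h at 37 C. Viability read as CellTiter-Fluor fluorescence after 30 min at 37 C.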

[15] = qHTS assay to identify small molecule agonists of the estrogen related receptor (ERR) signaling pathway (AID 1224820)
How it was run: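 Cells: ERR line from NTP, 2,000/well. Pre-incubation 6 h, 37 C/5% CO2. Compound (DMSO) pin transfer, 18 h 37 C. One-Glo, 30 min RT, luminescence.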

[16] = tested on: estrogen-related receptor alpha (ERRalpha) with PGC-1alpha coactivator, human; assay: qHTS assay to identify small molecule antagonists of the estrogen related receptor signaling pathway with the pleiotropic PPARgamma coactivator (PGC) (AID 1224821; calls by dose curve)
How it was run: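 Luminescent read-out (One-Glo, 30 min at room temperature) following 18 h treatment of PGC/ERR cells at 37 C with compounds delivered in DMSO. Cells had settled 6 h at 37 C/5% CO2 before dosing.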

[17] = qHTS assay to identify small molecule antagonists of the estrogen related receptor signaling pathway with the pleiotropic PPARgamma coactivator (PGC) cell viability counter screen (AID 1224822)
How it was run: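 PGC/ERR cells were seeded at 2,000 cells/well, rested 6 h at 37 C/5% CO2, then given compounds in DMSO by pin tool and incubated 17.5 h at 37 C. Viability came from CellTiter-Fluor fluorescence after 30 min.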

[18] = qHTS assay to identify small molecule agonists of the estrogen related receptor signaling pathway with the pleiotropic PPARgamma coactivator (PGC) (AID 1224823)
How it was run: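 Steps: plate PGC/ERR cells at 2,000 cells/well; incubate 6 h, 37 C/5% CO2; pin-transfer compounds (DMSO); incubate 18 h, 37 C; add One-Glo; 30 min RT; read luminescence.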

Measured: Potency

Chain of Retinoic acid receptor RXR-alpha (Homo sapiens) (P19793 whole entry, looked up): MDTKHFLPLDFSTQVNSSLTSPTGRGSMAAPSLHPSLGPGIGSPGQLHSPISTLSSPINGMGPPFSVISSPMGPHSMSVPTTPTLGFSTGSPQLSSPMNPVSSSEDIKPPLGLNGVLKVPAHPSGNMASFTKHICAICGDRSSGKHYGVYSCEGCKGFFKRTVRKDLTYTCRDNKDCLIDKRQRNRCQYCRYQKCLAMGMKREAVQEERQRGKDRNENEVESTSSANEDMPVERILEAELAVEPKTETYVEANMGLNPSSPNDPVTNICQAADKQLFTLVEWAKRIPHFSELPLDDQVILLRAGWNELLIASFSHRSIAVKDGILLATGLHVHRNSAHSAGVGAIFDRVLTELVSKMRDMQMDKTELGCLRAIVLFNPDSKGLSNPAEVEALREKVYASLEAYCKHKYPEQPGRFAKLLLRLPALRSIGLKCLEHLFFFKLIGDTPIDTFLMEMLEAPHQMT

FC(F)(F)C(Cl)Br (stereo not given)
inactive: [1] | [2] | [3] | [4] | [5] | [6] | [7] | [8] | [9] | [10]

C=C[C@H]1CN2CC[C@H]1C[C@H]2[C@H](O)c1ccnc2ccc(OC)cc12
inactive: [3] | [4] | [5] | [6] | [7] | [8] | [9]

c1ccc2c(c1)ccc1cc3c(ccc4ccccc43)cc12
not listed: [12] | [13] | [14] | [15] | [16] | [17] | [18]
inactive: all other assays above

CCCCCCCC/C=C\CCCCCCCC(=O)O
not listed: [13] | [14] | [15] | [16] | [17] | [18]
inactive: all other assays above

CC(=O)Oc1ccc(C(c2ccc(OC(C)=O)cc2)c2ccccn2)cc1
active: [3] 546 nM and 1.07 µM | [6] 109 nM and 952 nM
inactive: [1] | [2] | [5] | [11] | [8] | [13] | [9]

CC1(C)NC(=O)N(c2ccc([N+](=O)[O-])c(C(F)(F)F)c2)C1=O
active: [11] 17.2 µM and 18.8 µM
not listed: [12]
inactive: all other assays above

Clc1ccc(Sc2cc(Cl)c(Cl)cc2Cl)cc1
not listed: [2] | [14] | [15] | [16] | [17] | [18]
inactive: all other assays above

NCCN
inactive: [1] | [2] | [3] | [4] | [5] | [6] | [7] | [8] | [9]

CCCCCCOCCOCCO
inactive and 43.6 µM (active): [8]
not listed: [14] | [15] | [16] | [17] | [18]
inactive: all other assays above

Reference: PubChem BioAssay (Tox21)
